# High-throughput results deposited in PubChem BioAssay by National Center for Advancing Translational Sciences (NCATS).
# Sampled rows, rich in hits. Any-hit rate of the full collection: about 16%.
# TDP1 cell noCPT: qHTS for Inhibitors of human tyrosyl-DNA phosphodiesterase 1 (TDP1): qHTS in cells in absence of CPT; DT40 Tdp1-/- hTDP1 cells, no CPT, ATP luminescence, 48 h; Potency, µM (titrated, usually from 46.2 µM), for inactives: at the top dose activity change, negative = growth inhibition, hits mostly inhibitors; 15% of 420,000 active; note: potency is the fitted concentration of half-maximal effect; % is set by controls: 0 for no effect and ±100 for the full control effect; nearly all actives have a fitted effect of over 55% in size
#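 Readout: luminescence from CellTiter-Glo after 30 min in the dark at RT. Cells: DT40 Tdp1-/- with stable hTDP1, 400/well. Exposure: compounds alone, ≥48 hr, 37 °C.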
# TDP1 cell CPT: qHTS for Inhibitors of human tyrosyl-DNA phosphodiesterase 1 (TDP1): qHTS in cells in presence of CPT; Potency, µM (doses to about 46.2 µM), without a hit: at the top dose activity change, negative = growth inhibition, most hits filed as inhibitors; chicken DT40 Tdp1-/-;hTDP1 cells + 20 nM CPT, ATP luminescence, 48 h; AID 686979, 2013; 12% of 420,000 active; note: potency is the fitted concentration of half-maximal effect; % is set by controls: 0 for no effect and ±100 for the full control effect; nearly all actives have a fitted effect of over 55% in size
#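 Cell growth measured by CellTiter-Glo luminescence after a minimum 48 h, 37 C compound exposure with 20 nM CPT in Tdp1-knockout DT40 cells stably expressing hTDP1, seeded 400/well; qHTS titration format.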
# TDP1 inh: qHTS Assay for Inhibitors of Tyrosyl-DNA Phosphodiesterase (TDP1). Tyrosyl-DNA phosphodiesterase 1 (Homo sapiens), Q9NUW8. recombinant TDP1, AlphaScreen DNA substrate cleavage. Potency, µM (series often up to 130 µM), inactives show top-dose activity change, negative = inhibition, most hits filed as inhibitors. 0.28% of 350,000 active; note: potency is the fitted concentration of half-maximal effect; % is set by controls: 0 for no effect and ±100 for the full control effect; nearly all actives have a fitted effect of over 40% in size
# Target sequence (Q9NUW8 whole entry, looked up): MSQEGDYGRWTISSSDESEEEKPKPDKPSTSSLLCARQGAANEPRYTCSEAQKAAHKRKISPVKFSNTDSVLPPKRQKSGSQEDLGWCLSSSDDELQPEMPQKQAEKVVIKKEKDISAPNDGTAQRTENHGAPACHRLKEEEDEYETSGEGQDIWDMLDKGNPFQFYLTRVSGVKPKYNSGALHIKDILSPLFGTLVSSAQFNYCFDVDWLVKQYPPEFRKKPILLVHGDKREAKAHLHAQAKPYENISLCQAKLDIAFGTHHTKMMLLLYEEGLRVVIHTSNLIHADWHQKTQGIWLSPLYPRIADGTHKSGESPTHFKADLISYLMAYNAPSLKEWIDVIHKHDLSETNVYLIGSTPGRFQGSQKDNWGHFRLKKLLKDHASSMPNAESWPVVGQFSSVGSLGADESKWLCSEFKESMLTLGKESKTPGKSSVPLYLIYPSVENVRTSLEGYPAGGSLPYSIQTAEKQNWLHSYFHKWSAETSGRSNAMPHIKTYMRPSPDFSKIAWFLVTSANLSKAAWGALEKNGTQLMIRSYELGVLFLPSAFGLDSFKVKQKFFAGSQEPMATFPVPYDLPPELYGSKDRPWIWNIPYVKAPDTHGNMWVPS
#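 AlphaScreen read-out: signal falls as enzyme removes the 3' tyrosine-FITC from a 5'-biotinylated DNA oligo (15 nM, 5 min, RT). Enzyme was E. coli-made recombinant Tdp1 at 1 nM, exposed to compound for 15 min beforehand; beads 10 ug/ml, 10 min.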
# miR-21 act: qHTS Assay for Modulators of miRNAs and/orActivators of miR-21; 340,000 tested, under 10 active; HeLa miR-21 FLuc reporter, luciferase, 48 h; Potency, µM (titrated, usually from 38.3 µM), inactives show at the top dose activity change, positive = activation, actives largely listed as activators;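 note: % of control where 0% means no effect; miR-21 action dims this reporter so a rising signal means less miR-21 action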
#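 Luminescence from a firefly luciferase reporter carrying a miR-21 binding site downstream, stably expressed under a CMV promoter in HeLa cells that make miR-21 endogenously, reports miRNA modulation after 48 h compound exposure up to approximately 40uM final.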
# uPA generation: qHTS for Inhibitors of Cell Surface uPA Generation | cell surface uPA generation assay, qHTS | Potency, µM (highest dose often 38.3 µM), for the others: at the top dose activity change, negative = inhibition, actives largely listed as inhibitors | 0.31% of 330,000 active | AID 540303, 2011; active = well fitted inhibition curve with a large enough effect; inconclusive = small, poorly fitted or top-dose-only effect; inactive = no such curve, though single readings can be large or run the other way; tested in mouse RAW 264.7 cells; note: potency is the fitted concentration of half-maximal effect; % is set by controls: 0 for no effect and ±100 for the full control effect; nearly all actives have a fitted effect of over 55% in size
# Starred values were filed as active, the others as inactive; ? = inconclusive; nt = no result given; [ ] = another dose, or the depositor's remark. Unless noted, calls come from the whole dose curve; as a rule, active = well fitted curve in the direction sought with a large enough effect; inconclusive = small, poorly fitted or top-dose-only effect, or another doubt; inactive = no such curve, though single readings can be large; an effect the other way counts as inactive or inconclusive.
SMILES,TDP1 cell noCPT,TDP1 cell CPT,TDP1 inh,miR-21 act,uPA generation
CC1(c2ccccc2)NC(=O)N(CC(=O)Nc2ccc(Cl)c(S(=O)(=O)N3CCCCC3)c2)C1=O (configuration not stated),-16%,?,2%,-1%,3%
COc1ccc(Cl)cc1C(=O)NNC(=O)c1cccs1,-17%,?,-1%,nt,-3%
CC1CN(CC(=O)Nc2cccc(C(=O)Nc3cccc(C(F)(F)F)c3)c2)CC(C)O1 (configuration not stated),23µM*,23µM*,4%,19%,-4%
Cc1cc2c(cc1C)C(c1cccc(F)c1)CC(=O)N2 (configuration not stated),16µM*,?,nt,23%,-19%
COCCNC(=O)Cn1cc(/C=N/NC(=O)c2ccc(Oc3ccc(O)cc3)cc2)c2ccccc21,-6%,10%,2%,-4%,2%
Cc1ccc(C)c(Nc2nc3c(S(=O)(=O)c4ccc(Br)cc4)nnn3c3ccsc23)c1,21µM*,18µM*,nt,?,nt
O=C(CCCC(=O)N/N=C/c1ccccc1C(=O)O)N/N=C/c1ccccc1C(=O)O,-19%,-20%,3%,-2%,13%
CCOC(=O)c1c(C)[nH]c(CCC(=O)Nc2c(C)cccc2CC)c1C,16µM*,?,0%,19%,nt
CCOc1cc(S(=O)(=O)N2CCC(Cc3ccccc3)CC2)c(OCC)cc1-n1cnnn1,-28%,-20%,12%,13%,8%
COc1ccc(-c2nnc3n2N=C(c2c(OC)cccc2OC)CS3)c(OC)c1,nt,nt,3%,nt,nt
O=C(CC(c1ccc(F)cc1)c1ccco1)Nc1nccs1 (configuration not stated),?,-20%,3%,12%,9%
Cc1cccc2sc(N3CCN(C(=O)c4ccco4)CC3)nc12,?,?,-5%,-47%,nt
Cc1ccnc(SCC(=O)c2ccc(Br)cc2)c1C#N,21µM*,?,-1%,-53%,1%
COCCN=C1N[C@@H](c2cccc(C(F)(F)F)c2)C(C(=O)OC)=C(C)N1Cc1ccccc1,10µM*,13µM*,nt,19%,-12%
Cc1cc(-n2c(C)cc(C(=O)COc3cc(F)ccc3[N+](=O)[O-])c2C)no1,15µM*,?,2%[56.1 µM],nt,-4%
OCCN1CCN(c2nc(-c3ccccc3)nc3c2oc2ccccc23)CC1,16µM*,?,1%,22%,-8%
Cc1ccc(CCNC(=O)C23CN(Cc4ccccc4)CC2C(c2ccc([N+](=O)[O-])cc2)=NO3)cc1 (configuration not stated),?,21µM*,12%,8%,-4%
CCOC(=O)Cc1[nH]nc2c1C(C1C=CCCC1)C(C#N)=C(N)O2 (configuration not stated),23µM*,?,-10%,1%,-11%
O=C1c2ccccc2C(Nc2ccc3nc(-c4cccnc4)[nH]c3c2)N1Cc1ccco1 (configuration not stated),7.3µM*,9.2µM*,5%,-17%,-3%
COC(=O)c1ccc2c(=O)n(CCCCCC(=O)NC(C)C)c(=O)[nH]c2c1,21µM*,?,3%,-1%,-2%
Cn1c(=O)n(C)c2cc(/C=N/NC(=S)NCc3ccccc3)ccc21,26µM*,?,8%,-2%,-3%
Fc1cccc(Cc2c(-c3ccco3)nc3c4ccccc4ccn23)c1,6.5µM*,6.5µM*,nt,nt,nt
O=C(c1cc(F)cc2c1OCOC2)N1CCN(c2ccc(F)cc2)CC1,-12%,12%,0%,-1%,1%
CC(=O)Oc1ccc(C#C/C=C2\c3ccccc3C(=O)N2c2ccccc2)cc1,21µM*,23µM*,4%,nt,?
Cc1ccc(NS(=O)(=O)c2ccc3c(c2)NC(=O)CCS3)c(Cl)c1,-13%,?,3%,10%,-2%
SMILES,TDP1 cell noCPT,TDP1 cell CPT,TDP1 inh,miR-21 act,uPA generation
CCOC(=O)C1CCCN(Cc2nc(CC3CC3)no2)C1 (configuration not stated),5%,2%,nt,-10%,4%
CCCS(=O)(=O)N1CCN(Cc2ccncc2)CC1,-5%,-3%,-2%,-2%,3%
CCN(C[C@H]1N[C@@](Cc2ccccc2)(C(=O)OC)[C@H]2C(=O)N(C)C(=O)[C@@H]12)S(=O)(=O)c1ccc(C(F)(F)F)cc1,18µM*,23µM*,0%,nt,17%
O=c1cc(-c2ccc(F)cc2)nc(SCc2nc(-c3cccc(Cl)c3)no2)[nH]1,?,-8%,-3%,-5%,nt
COc1ccc(CC(C)N2CCN(c3cccc(C(F)(F)F)c3)CC2)cc1OC (configuration not stated),26µM*,?,2%,8%,10%
COCCN1CCN(C(=O)c2ccc3nc(Cc4ccc(OC)c(OC)c4)oc3c2)CC1,6.5µM*,12µM*,4%,12%,-4%
COc1ccc(CN2CCCC(C(=O)Nc3cccc(-n4cnnn4)c3)C2)c(C)c1C (configuration not stated),?,?,3%,11%,-17%
O=C(COc1ccccc1-c1nnc(-c2ccccc2)o1)Nc1ccc(Br)cc1F,-30%,?,2%,-2%,nt
CCN(CC)C(=O)C1CCN(S(=O)(=O)c2ccc3oc4ccccc4c3c2)CC1,16µM*,21µM*,1%,2%,-11%
COCC(=O)Nc1cc(C(=O)NC2C3CC4CC2CC(O)(C4)C3)cc2nc(-c3ccccc3)n(C)c12 (configuration not stated),-5%,-1%,nt,nt,nt
Cn1c(Oc2ccccc2)nc2c1c(=O)n(Cc1ccc(Cl)cc1Cl)c(=O)n2C,16µM*,15µM*,3%[2.28 µM],-2%,nt
Cc1cccc(NC(=O)c2cc(S(=O)(=O)N3CCc4ccccc43)cn2C)c1C,-19%,-20%,nt,-2%,-10%
O=C(CSc1nnc(NC(=O)c2ccccc2F)s1)Nc1ccccc1F,-10%,-6%,3%,-23%,5%
CN(Cc1ccccc1)S(=O)(=O)c1ccc2[nH]c3c(c2c1)CCCCC3,16µM*,?,-4%,16%,nt
CCN(CC)S(=O)(=O)c1cccc(NC(=O)COc2ncnc3sccc23)c1,16µM*,?,-1%,2%,2%
Cc1ccc(N=Cc2c(C)[nH]n(-c3nc4ccccc4[nH]3)c2=O)cc1,4.1µM*,3.3µM*,8%,22%,-16%
CC1CCN(S(=O)(=O)c2ccc(C(=O)N(C)C3CCS(=O)(=O)C3)cc2)CC1 (configuration not stated),-12%,-16%,1%,nt,-2%
